In PubChem BioAssay (Tox21):
The source made the active and inactive calls. Calls come from the whole dose curve; as a rule, active = well fitted curve in the direction sought with a large enough effect in the repeat runs; inconclusive = weak or mixed curves; inactive = flat fitted curve, though single readings scatter.
% is set by controls: 0 for no effect and ±100 for the full control effect.

Test: qHTS assay to test for compound auto fluorescence at 590 nm (red) in HepG2 cell free culture (AID 720684)
Conditions: cell-free medium autofluorescence, red 540/590 nm; series mostly up to 91.3 µM; fluorescence, % of Rose Bengal: at the top concentration
From the text: U.S. Tox21 Program National Center for Advancing Translational Sciences [NCATS] NIH Chemical Genomics Center [NCGC] U.S. Environmental Protection Agency [EPA] National Institutes of Environmental Health Sciences [NIEHS] National Toxicology Program [NTP] U.S. Food and Drug Administration [FDA] Tox21 Assay Overview: Compound auto fluorescence often interferes with screening of the compound library against various biological targets and signaling pathways. Some of these compounds may have fluorophoric properties. Such properties may interfere with the assay outputs resulting in false positives and/or negatives. To decrease such complications and ensure the compound activities are relevant in terms of biological response, the Tox21 10K compound library was screened for auto fluorescence. From the fluorophores used as reporter signals in our screening assays, the auto fluorescence equivalencies of compounds against three fluorophores have been evaluated: Triamterene, Fluorescein and Rose Bengal sodium for blue, green and red fluorescence, respectively. The fluorescence intensities were measured using Excitation/Emission wavelengths at 405/460nm, 485/535nm and 540/590nm for blue, green and red labels, respectively. This assay includes the red fluorescence data.
Tox21 Assay Protocol Summary: 5 uL of culture medium (MEM containing 10% FBS) per well was dispensed into black wall/clear bottom 1536-well plates using a Multidrop Combi Dispenser (ThermoFisher Scientific, Waltham, MA). After 23 nL compound or DMSO vehicle was transferred into assay plate by a pintool work station (Kalypsys, San Diego, CA), fluorescence intensities in the assay plates were measured by an Envision (PerkinElmer, Shelton, CT) plate reader using three labels for measuring blue, green and red fluorescence at […] 460, 535 and 590nm respectively.
With Oc1c(I)cc(Cl)c2cccnc12 the Potency was “inactive”.
With Cc1cc(C(C)(C)C)c(O)c(C)c1Cn1c(=O)n(Cc2c(C)cc(C(C)(C)C)c(O)c2C)c(=O)n(Cc2c(C)cc(C(C)(C)C)c(O)c2C)c1=O the “fluorescence, % of Rose Bengal” value was 0.275% (inactive).
For CC[C@H](C)COC(=O)/C=C/c1ccc(N=Cc2ccc(OC)cc2)cc1, the “fluorescence, % of Rose Bengal” value was -0.0587% (inactive).
With CCCCCCC1CCCC(=O)O1 (stereo not given) the “fluorescence, % of Rose Bengal” value was 0.0133% (inactive).
With Cc1ccc(C(=O)O)cc1 the “fluorescence, % of Rose Bengal” value was -0.0301% [at 95.7 µM] (inactive).
For C#C[C@]1(OC(C)=O)CC[C@H]2[C@@H]3CCC4=C[C@@H](OC(C)=O)CC[C@@H]4[C@H]3CC[C@@]21C, the Potency was “inactive”.
With CCCCC(CC)COC(=O)CCCCC(=O)OCc1ccccc1 (stereo not given) the “fluorescence, % of Rose Bengal” value was -0.0987% (inactive).
For Nc1ccc(C(=O)O)c(O)c1, the “fluorescence, % of Rose Bengal” value was 0.0902% [at 46 µM] (inactive).
With O=C(O)c1cc(O)c2ccccc2c1O the “fluorescence, % of Rose Bengal” value was -0.174% (inactive).
For Cc1cc(=O)oc2cc(O)cc(O)c12, the “fluorescence, % of Rose Bengal” value was 0.0124% (inactive).
For COC(=O)c1ccccc1OC, the “fluorescence, % of Rose Bengal” value was 0.0445% (inactive).
For COC1=C(OC)C(=O)C(CCCCCCCCCCO)=C(C)C1=O, the “fluorescence, % of Rose Bengal” value was 0.129% [at 46 µM] (inactive).
With CCCCOC(=O)CC the “fluorescence, % of Rose Bengal” value was 0.0172% (inactive).
In the case of O=S(=O)(O)c1ccccc1/C=C/c1ccc(-c2ccc(/C=C/c3ccccc3S(=O)(=O)O)cc2)cc1, the “fluorescence, % of Rose Bengal” value is reported as -0.0581% (inactive).
In the case of O=S(=O)(O)c1ccc(Nc2nc(Nc3ccc(/C=C/c4ccc(Nc5nc(Nc6ccc(S(=O)(=O)O)cc6)nc(N(CCO)CCO)n5)cc4S(=O)(=O)O)c(S(=O)(=O)O)c3)nc(N(CCO)CCO)n2)cc1, the “fluorescence, % of Rose Bengal” value is reported as 0.0206% (inactive).
For CC[N+](CC)(CC)CCOC(=O)C(C1CCCC1)C1CCCC1, the “fluorescence, % of Rose Bengal” value was -0.155% [at 46 µM] (inactive).
With OCC(F)(F)F the “fluorescence, % of Rose Bengal” value was -0.0699% [at 95.7 µM] (inactive).
With CCCCOC(=O)CO the “fluorescence, % of Rose Bengal” value was -0.214% (inactive).
With CCCCCCCCCCCCCC[N+](C)(C)C the Potency was “inactive”.
For C=C(C)c1cccc(C(=C)C)c1, the “fluorescence, % of Rose Bengal” value was -0.217% (inactive).
For OC[C@@H](O)[C@@H](O)CO, the “fluorescence, % of Rose Bengal” value was 0.0153% (inactive).
With CC(C)(c1cc(Br)c(OCC(Br)CBr)c(Br)c1)c1cc(Br)c(OCC(Br)CBr)c(Br)c1 (stereo not given) the “fluorescence, % of Rose Bengal” value was 0.0258% [at 46 µM] (inactive).
In the case of COCCOc1cc2cc(C(=O)NC3CCN(C(C)C)CC3)n(CC(=O)Nc3ccc(Cl)cn3)c2cn1, the “fluorescence, % of Rose Bengal” value is reported as 0.0433% (inactive).
With COC(=O)c1ccccc1C the “fluorescence, % of Rose Bengal” value was -0.0804% (inactive).
With CN(C)c1ccc(C(=C2C=CC(=[N+](C)C)C=C2)c2ccc(N(C)C)cc2)cc1 the Potency was “inactive”.
In the case of CCCC(=O)OCCc1ccccc1, the “fluorescence, % of Rose Bengal” value is reported as 0.353% (inactive).
With CCN(CCN)c1cccc(C)c1 the Potency was “inactive”.
With OC12N=C(c3ccccc3)SC1Cc1cc(Cl)ccc12 (stereo not given) the “fluorescence, % of Rose Bengal” value was 0.0401% (inactive).
In the case of CCCCCCCCCCCCCCCC[N+](C)(C)CC, the Potency is reported as “inactive”.
For O=C(Oc1ccccc1)Oc1ccccc1, the “fluorescence, % of Rose Bengal” value was 0.0727% (inactive).
With O=C(O)c1cccc(C(F)(F)F)c1 the “fluorescence, % of Rose Bengal” value was 0.0816% (inactive).
For O=C1OC2(c3ccc(O)cc3Oc3cc(O)ccc32)c2ccc(N=C=S)cc21, the “fluorescence, % of Rose Bengal” value was 0.806% [at 95.7 µM] (inactive).
In the case of c1cnccn1, the “fluorescence, % of Rose Bengal” value is reported as 0.305% [at 95.7 µM] (inactive).
In the case of Clc1sc(Cl)c(Cl)c1Cl, the “fluorescence, % of Rose Bengal” value is reported as -0.614% (inactive).
In the case of COc1cccc2c1C(=O)c1c(O)c3c(c(O)c1C2=O)C[C@@](O)(C(C)=O)C[C@@H]3O[C@H]1C[C@H](N)[C@H](O)[C@H](C)O1, the “fluorescence, % of Rose Bengal” value is reported as 9.13% [at 46 µM] (inactive).
For CCO[Si](OCC)(OCC)OCC, the “fluorescence, % of Rose Bengal” value was 0.0169% [at 95.7 µM] (inactive).
In the case of Cc1cc(C(C)(C)C)cc(C)c1CC1=NCCN1, the fluorescence, % of Rose Bengal is reported as -0.207% [at 18.6 µM] (inactive).
In the case of CC1(C)CC(O)CC(C)(C)N1, the “fluorescence, % of Rose Bengal” value is reported as -0.0654% [at 95.7 µM] (inactive).
For COC(C)=O, the Potency was “inactive”.
With CCCCC(CC)CN1CN(CC(CC)CCCC)CC(C)(N)C1 (stereo not given) the fluorescence, % of Rose Bengal was 0.0615% [at 18.6 µM] (inactive).
